These results are taken from paper PMC5540273 (PLoS ONE, 2017).
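Note: KINOMEscan kinase panel screen.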

In this assay the test system is EPHA5. Conditions: concentration: 1 μM, replicates: in singlicate; n = 1.
In the case of `CN1C(=O)C(Nc2cc(Cl)c(O)c(Cl)c2)=C(c2ccc(Cl)cc2)C1=O` [SB-404321], the “%Inh” value is given as 8%. With `CCC(=O)c1c(-c2ccccc2)c2cc(Cl)ccc2c(=O)n1Cc1cc(C(=O)NC2CC2)n(C)n1`, the “%Inh” value amounted to 0%. Regarding `COc1cccc(C2=C(Nc3cccc(C(=O)O)c3)C(=O)NC2=O)c1` [SB-390770], the “%Inh” value is recorded as 0%. `O=C(Nc1ccc2c(c1)OCO2)NC1CCN(c2ccnc(NCc3ccc(F)cc3)n2)CC1` [GSK1379859]: the “%Inh” value came out at 0%. In the case of `COc1cc2nccc(Nc3cccc(Oc4ccccc4)c3)c2cc1OC.Cl` [GW284543], the “%Inh” value amounted to 0%. The result for `COc1cc(Nc2nccc(N3CCC(NC(=O)C(C)c4ccc(Cl)cc4)C3)n2)cc(OC)c1OC` (stereo not shown) [GSK1379757] reads 0%; that for `Cc1ccccc1COc1cc(-n2cnc3cc(Cl)ccc32)sc1C(N)=O` [GW813349], 0%. In the case of `CCC(=O)c1c(-c2ccccc2)c2cc(Cl)ccc2c(=O)n1Cc1cc(S(C)(=O)=O)n(CCC(C)(C)O)n1`, the “%Inh” value stood at 11%. Take `Cc1nn2c(=O)cc(N3CCOCC3)nc2n1Cc1cccc(Cl)c1Cl` [GSK2342769]: the “%Inh” value is 0%. For the compound `COc1ccc(Nc2nccc(N3CCC(NS(=O)(=O)c4ccc(NC(C)=O)cc4)C3)n2)cc1` (stereo not shown) [GSK1379729], the “%Inh” value was found to be 7%. In the case of `Cc1cccc(-c2nc(Nc3ccc4c(cnn4C)c3)c3ccccc3n2)n1` [GW876731] it was 1%; in that of `C[C@@H]1CC[C@H](C(=O)NC2CCCCC2)CN1c1cc(-c2ccc3c(N)n[nH]c3c2)nc(N)n1` [GSK2291363], 11%; in that of `COc1cc2ncn(-c3cc(OCc4ccncc4Br)c(C(N)=O)s3)c2cc1OC` [GW854278], 0%. In the case of `Cc1ccc(-c2ccc3c(ccc4sc5c(c43)NC[C@@H](C)N=C5N(C)C)n2)cn1`, the “%Inh” value was found to be 0%. `COc1ccc(-c2coc3ccc(-c4nnc(SCc5cccc(C#N)c5)o4)cc23)cc1`: the “%Inh” value is reported as 21%. The result for `Cc1cc(Nc2nc(-c3cccc(C)n3)nc3ccccc23)ccn1` [GW872411] reads 0%; that for `Cl.NS(=O)(=O)c1cccc(Nc2cc(-c3ccc(F)cc3)n[nH]2)c1` [GW824645], 0%; that for `CC(C)(C)c1ccc(C(=O)Nc2cn3cc(-c4ccccc4)ccc3n2)cc1`, 0%.

As to `CCn1c(-c2ccoc2)nc2cnccc21` [SB-733887], the “%Inh” value is listed as 0%. The result for `Nc1n[nH]c2nnc(-c3ccccc3)c(-c3ccccc3)c12` [GW554060] reads 0%; that for `CN(C)c1cc(-c2ccc3c(N)n[nH]c3c2)nc(N)n1` [GSK2219329], 0%; that for `Nc1ncnc2c1ncn2-c1cccc(F)c1` [SKF-97560], 0%. In the case of `Nc1nc(-c2ccccc2F)c(-c2ccnc3ccccc23)s1` [GW560459] it was 0%; in that of `CCn1c(-c2nonc2N)nc2ccccc21` [SB-693162/GW549034], 0%. The result for `Cc1ccc(Oc2ccc(Nc3ncnc4cc[nH]c34)cc2C)cn1` reads 16%; that for `Cc1nnc(-c2ccc(C)c(-c3ccc(C(=O)O)cc3)c2)o1` [GW608005], 0%; that for `CCS(=O)c1ccc(-c2coc3ccc(-c4nnc(C)o4)cc23)cc1` (stereo not shown), 4%.

In the case of `COC(=O)c1c(-c2ccccc2)c2cc(C)ccc2c(=O)n1Cc1ccccc1`, the “%Inh” value is listed as 0%. In the case of `Nc1nccc2scc(-c3ccc4c(c3)CCN4C(=O)Cc3ccccc3)c12` [GSK2576924] it was 0%; in that of `OCCCNc1nccc(-c2c(-c3cccc(C(F)(F)F)c3)nn3cc(C(F)(F)F)ccc23)n1` [GW630813], 0%; in that of `O=c1cc(N2CCOCC2)nc2n(Cc3ccc(F)c(Cl)c3)ccn12` [GSK2297099], 0%.

With `Cc1nnc(-c2ccc3ncn(-c4ccc(S(C)=O)cc4)c3c2)o1` (stereo not shown), the “%Inh” value was 17%.

On to `COC(=O)c1c(-c2ccccc2)c2cc(Br)ccc2c(=O)n1Cc1ccc(NC(=O)CCC(=O)O)cc1`, for which the “%Inh” value is 7%. As to `COc1cc(OC)cc(-c2cc3cnc(N)nc3nc2NC(=O)NC(C)(C)C)c1`, the “%Inh” value came out at 0%. In the case of `Nc1ncnc2c1ncn2-c1ccc(Cl)cc1` [AH2635] it was 0%; in that of `Cl.c1ccc(Cn2cnc3cc(Nc4ncnc5ccccc45)ccc32)cc1` [GW272142], 0%; in that of `CCC(=O)c1c(-c2ccccc2)c2cc(Cl)ccc2c(=O)n1Cc1ccc(C(=O)O)cc1`, 0%.
